Experimental data taken from PubChem BioAssay (NCATS).
Records with an inconclusive call do not appear. Where a call stands in place of a potency, no number is given. The source made the active and inactive calls. Calls come from the whole dose curve; as a rule, active = well fitted inhibition curve with a large enough effect; inconclusive = small, poorly fitted or top-dose-only effect; inactive = flat fitted curve, though single readings scatter.

molecular target: Calcium and integrin-binding protein 1 (Homo sapiens) (UniProt Q99828); assay: Primary qHTS for Identification of Calcium Integrin Binding Protein 1 (CIB1) Competitor (AID 1508620); conditions: CIB1-GST / FITC-alphaIIb peptide fluorescence polarization; series mostly up to 114 µM; note: top concentration of the series differs between compounds
How it was run: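 Fluorescence polarization competition: GST-tagged CIB1 (1 uM final) preincubated with compound 15 min at room temperature, then FITC-labelled alphaIIb peptide (100 nM final) added. After 15 min at room temperature, polarization read at Ex 480/Em 540.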

Calcium and integrin-binding protein 1 (Homo sapiens), sequence (Q99828 whole entry, looked up): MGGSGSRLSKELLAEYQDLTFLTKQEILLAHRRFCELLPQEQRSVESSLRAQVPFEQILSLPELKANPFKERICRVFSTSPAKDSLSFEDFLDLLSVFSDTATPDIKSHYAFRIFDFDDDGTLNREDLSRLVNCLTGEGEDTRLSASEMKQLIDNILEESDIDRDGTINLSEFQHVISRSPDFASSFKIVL

Row | SMILES | Potency
1 | CN(C)c1ccc2c(=O)n3nc(Nc4ccc5c(c4)CCC5)sc3nc2c1 | inactive
2 | O=C(O)c1ccc(CSc2nnc(-c3cccc(S(=O)(=O)NC4CCCC4)c3)n2-c2ccc(F)cc2)cc1 | inactive
3 | N#Cc1nc(Nc2cc(Cl)cc(Cl)c2)nc(NC2CCCC2)n1 | inactive
4 | COc1cc(OC)cc(C2=Nn3c(nnc3-c3cccc(OC)c3)SC2)c1 | inactive
5 | O=C1c2ccccc2NC(c2ccc(-c3ccc(-c4ccccc4)cc3)o2)N1O (stereo not given) | inactive
6 | O=C1CCCC2=C1C(c1[nH]ncc1Cl)NC(=NCc1cccs1)N2 (stereo not given) | inactive
7 | COc1cc(O)c(C(CC(=O)N2CCCC(C)C2)c2ccc(OC)c(OC)c2)c(OC)c1 (stereo not given) | inactive
8 | Cc1ccc(NS(=O)(=O)c2ccc3c(c2)n(C)c(=O)n3C)cc1C | inactive
9 | CCCCc1nnc(-c2cnn(C)c2N)n1CCCn1ccnc1 | inactive
10 | Cc1ccc(OCCn2c(CCNC(=O)CCN3CCCCC3)nc3ccccc32)cc1 | inactive
11 | COc1ccc(C(=O)N(Cc2ccccc2)Cc2ccccc2)c(O)c1 | inactive
12 | N#Cc1c(-c2ccc(F)cc2)no[n+]1[O-] | inactive
13 | COc1ccc(CC(=O)Nc2nc(-c3ccc4c(c3)CCN4C(=O)c3ccccc3C)c(C)s2)cc1 | inactive
14 | Cc1ccccc1C(=O)N1CCc2cc(-c3nc(NC(=O)c4ccc5c(c4)OCO5)sc3C)ccc21 | inactive
15 | CCOC(=O)c1ccc(-n2cccc2/C=C2\NC(=O)NC2=O)cc1 | inactive
16 | COc1ccccc1C(=O)OCC#CCSc1nnc(-c2cccc3ccccc23)o1 | inactive
17 | Fc1ccccc1-c1nc(NCc2ccc(-c3cccnc3)cc2)c2ccccc2n1 | inactive
18 | O=S(=O)(c1ccc2c(c1)OCCO2)N1CCN(S(=O)(=O)c2ccccc2OC(F)(F)F)CC1 | inactive
19 | CCC(=O)C1CCCN(C(=O)CC(c2ccc3c(c2)OCO3)c2c(O)cc(OC)cc2OC)C1 (stereo not given) | inactive
20 | COc1ccc(C2=Nn3c(nnc3-c3ccccc3Cl)SC2)cc1OC1CCCC1 | inactive

Row | SMILES | Potency
21 | Cc1cccc(-c2ccc3ncnc(NCc4cc(C)cs4)c3c2)c1 | inactive
22 | O=C(CN1C(=O)N/C(=C\c2cccn2-c2cccc(C(=O)O)c2)C1=O)Nc1ccccc1F | inactive
23 | COc1cccc(S(=O)(=O)N2CCN(S(=O)(=O)c3ccc4c(c3)OCCO4)CC2)c1 | inactive
24 | Oc1ccc(CCc2ccccc2)c2cccnc12 | inactive
25 | Fc1ccc(-c2ccc(CNc3nc(-c4ccccc4C(F)(F)F)nc4ccccc34)cc2)cc1C(F)(F)F | inactive
26 | Cc1cc(-c2nnc3n2CCCCCCC3)c(C)n1-c1ccccc1 | inactive
27 | C(=C\c1cccs1)/c1cccnc1 | inactive
28 | Cc1ccnc(NC(=S)NC2CCCN(c3cccc(C(F)(F)F)c3)C2)c1 (stereo not given) | inactive
29 | O=c1c2ccccc2nc2sc(Nc3ccc4c(c3)OCO4)nn12 | inactive
30 | Cc1ccc(OCCn2c(CCNC(=O)c3cccc(N)c3)nc3ccccc32)cc1 | inactive
31 | N#Cc1c(-c2cccc(C(F)(F)F)c2)no[n+]1[O-] | inactive
32 | O=C1CCCC2=C1C1(CCCC1)N=C(Nc1nc3cc(Br)ccc3o1)N2 | inactive
33 | O=C(Nc1ccc(Cl)c([N+](=O)[O-])c1)Nc1nnc(C2CCCCC2)s1 | inactive
34 | CCOc1ccc(CCNC(=O)c2cc3sccc3[nH]2)cc1OCC | inactive
35 | CCCCN(C)C(=O)Cn1nc(-c2ccc(OC)cc2)ccc1=O | inactive
36 | Cc1ccc(OCCn2c(CCNC(=O)c3ccc([N+](=O)[O-])cc3)nc3ccccc32)cc1 | inactive
37 | COc1ccc(-c2ccc3ncnc(N(C)Cc4csc(C)n4)c3c2)cc1OC | inactive
38 | O=C(OCC#CCSc1nnc(-c2cccc3ccccc23)o1)c1cnc[nH]1 | inactive
39 | O=C(Nc1ccc(-c2nc3ccccc3[nH]2)cc1)c1ccc2n[nH]nc2c1 | inactive
40 | COc1ccc(Cl)cc1S(=O)(=O)N1CCN(S(=O)(=O)c2ccc3c(c2)OCCO3)CC1 | inactive
